Source: PubChem BioAssay
Only some compounds are listed: those with a hit (about 2.5% of all), similar ones and a draw of the others.
NFkB binder: binds human NF-kappa-B p105 on microarray. P19838. Small molecule microarray, anti-His fluorescence binding. calls only. 17,000 compounds, 1.3% hits. AID 624139;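 active means spot fluorescence over background significantly raised, with a chance value under 7% in all four replicate spots of the compound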;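 further: probe protein is his-tagged human p50 processed subunit at 1 µg/ml; raw spot fluorescence signals with no normalization applied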
Target sequence (P19838 1-433 limits assumed): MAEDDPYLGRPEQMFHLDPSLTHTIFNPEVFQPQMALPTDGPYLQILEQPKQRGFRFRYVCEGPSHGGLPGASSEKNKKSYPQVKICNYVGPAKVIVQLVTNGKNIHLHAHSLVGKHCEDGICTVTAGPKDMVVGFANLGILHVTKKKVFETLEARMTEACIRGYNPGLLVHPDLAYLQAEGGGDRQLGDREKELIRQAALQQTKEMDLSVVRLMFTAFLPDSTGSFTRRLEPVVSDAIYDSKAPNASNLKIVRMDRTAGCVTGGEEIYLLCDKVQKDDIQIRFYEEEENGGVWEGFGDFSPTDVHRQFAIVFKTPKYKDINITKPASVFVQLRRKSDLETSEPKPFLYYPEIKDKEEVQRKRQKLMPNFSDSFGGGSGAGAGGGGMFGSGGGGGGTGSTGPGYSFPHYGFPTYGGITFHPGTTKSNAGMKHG
STAT3 binder: binds human STAT3 on microarray; 17,000 compounds, 0.2% hits; Small molecule microarray, His-STAT3 binding, anti-His fluorescence; P40763; AID 624138; calls only;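 active means compounds whose four printed spots each show fluorescence over background unusually high for their array block, chance value under 7%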
mut p53 SMM: mutant p53 (human) binding; small molecule microarray binding, anti-GST fluorescence; AID 624136; calls only; 17,000 compounds, 0.4% hits;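 active means compounds whose four printed spots each glow above background more than chance allows, each with a p-value under 7%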
Myc binder: c-Myc (human) binding. small molecule microarray, His-c-Myc binding, anti-His fluorescence. 17,000 compounds, 1.5% hits. P01106. calls only;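 active means spot fluorescence over background with P-value below 7% in all four replicate spots, showing protein binding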;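 further: score is binary with 100 for all four spots passing and 0 otherwise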
Active calls of the source: *; i = inactive; + = active, no number.

SMILES | NFkB binder | STAT3 binder | mut p53 SMM | Myc binder
C[C@@H]1CN([C@@H](C)CO)C(=O)c2cc(NS(=O)(=O)c3ccccc3)ccc2O[C@@H](C)CCCCO[C@@H]1CN(C)C(=O)C1CCCCC1 | i | + | i | i
O=C1O[C@@H](c2ccccc2)[C@@H](c2ccccc2)N2[C@@H](c3ccc(OCCO)cc3)[C@]3(C(=O)Nc4ccccc43)[C@@H](C(=O)N3CCCCCCC3)[C@H]12 | + | i | + | +
COC(=O)C(CC#Cc1ccc2c(c1)[C@]1(C(=O)N2)[C@H](C(=O)N2CCCCCCC2)[C@H]2C(=O)O[C@H](c3ccccc3)[C@H](c3ccccc3)N2[C@@H]1c1ccc(OCCO)cc1)C(=O)OC | i | i | + | i
COc1cccc(OC)c1C(=O)Nc1cccc(-c2nc3ncccc3o2)c1 | i | i | i | i
COc1ccccc1CC(=O)Nc1cc(Cl)ccc1O | i | i | i | i
C[C@H]1CN([C@@H](C)CO)C(=O)Cc2cc(NC(=O)Nc3ccc(F)cc3)ccc2O[C@H]1CN(C)CC1CC1 | i | + | i | i
C[C@H]1CN([C@@H](C)CO)C(=O)c2cccc(NC(=O)NC3CCCCC3)c2O[C@@H]1CN(C)C(=O)Nc1ccc(F)cc1 | i | i | i | i
C[C@@H]1CC[C@]2(C(=O)O)CC[C@]3(C(=O)O)C(=CCC4[C@@]5(C)CC[C@H](O[C@@H]6O[C@@H](C)[C@H](O[C@@H]7O[C@H](CO)[C@@H](O)[C@H](O)[C@H]7O)[C@@H](O)[C@H]6O)C(C)(C)C5CC[C@]43C)C2[C@H]1C (some centres not stated) | i | i | i | i
COC1CC(OC2C(C)OC(OC3C(C)OC(OC4C(C)OCC(OC5C(O)C(O[C@H]6CC[C@@]7(C)C(=CC[C@]8(O)C7CC(OC(=O)c7ccccc7)[C@@]7(C)[C@]8(O)CC[C@@]7(O)C(C)=O)C6)OC(CO)C5OC5OC(CO)C(O)C(O)C5O)C4OC)CC3OC)CC2OC)OC(C)C1O (some centres not stated) | + | i | i | +
CCC(=O)Nc1cccc(NC(=O)COc2cc(Cl)c(Cl)cc2Cl)c1 | i | i | i | i
CC(C)OC(=O)c1cn(Cc2c(F)cccc2F)c2sc(-c3ccc(NC(=O)C(C)C)cc3)c(CN(C)Cc3ccccc3)c2c1=O | + | i | i | +
COC(=O)c1ccccc1NC(=O)c1cccc(NC(=O)CSc2ccccc2)c1C | i | i | i | i
C[C@H](CO)N1C[C@H](C)[C@@H](CN(C)Cc2ccc(C(F)(F)F)cc2)OCc2cnnn2CCCC1=O | + | i | i | +
COc1ccc(C2C(C(=O)Nc3cc(OC)c(Cl)cc3OC)=C(C)Nc3ncnn32)c(OC)c1 (configuration not stated) | i | i | i | i
